Assay results published in the supplement of paper PMC10849652.
About 7,900 targets were measured; listed, in parts, are those with a hit and a random draw of the rest. About 0.6% of all pairs of compound and target were hits.

Columns and labels:
Assay in all cases: log2 fold change, soluble protein after heating vs DMSO (PISA); higher = thermal stabilisation; K562 cells, 10 uM, 30 min; active = over 0.2 and 3.5 SD of the protein, either way, in both replicates (recomputed)
[1] = compound: COC1=CC=C(C=C1)CN2C=CC3=C2C=C(C=C3)C(=O)NO
Method in brief: (§1)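 Soluble protein was defined as the supernatant after 21,000xg for 90 min. It came from K562 cells at 2×10^6 cells/mL given 10 μM compound for 30 min, heated in aliquots for 3 min across 48°C-58°C, pooled, and extracted in PBS with 0.5% NP-40 at 4°C, and was quantified by TMTpro 16plex LC-MS/MS with equalised channel sums. Thermal stability against control samples, from duplicates, is reported as log2 fold change.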

filanesib = compound: CON(C)C(=O)N1N=C(c2cc(F)ccc2F)S[C@@]1(CCCN)c1ccccc1 [filanesib]
Method in brief: as §1

zotarolimus = compound: CO[C@H]1C[C@@H]2CC[C@@H](C)[C@@](O)(O2)C(=O)C(=O)N2CCCC[C@H]2C(=O)O[C@H]([C@H](C)C[C@@H]2CC[C@H](n3cnnn3)[C@H](OC)C2)CC(=O)[C@H](C)/C=C(\C)[C@@H](O)[C@@H](OC)C(=O)[C@H](C)C[C@H](C)/C=C/C=C/C=C/1C [zotarolimus]
Method in brief: as §1

idasanutlin = compound: COc1cc(C(=O)O)ccc1NC(=O)[C@@H]1N[C@@H](CC(C)(C)C)[C@](C#N)(c2ccc(Cl)cc2F)[C@H]1c1cccc(Cl)c1F [idasanutlin]
Method in brief: as §1

alisertib = compound: COc1cc(Nc2ncc3c(n2)-c2ccc(Cl)cc2C(c2c(F)cccc2OC)=NC3)ccc1C(=O)O [alisertib]
Method in brief: as §1

[2] = compound: COc1cc2nc(-c3cc(F)ccc3O)nc(N[C@@H]3CNC[C@H]3C(C)(C)O)c2cc1OC
Method in brief: as §1

gefitinib = compound: COc1cc2ncnc(Nc3ccc(F)c(Cl)c3)c2cc1OCCCN1CCOCC1 [gefitinib]
Method in brief: as §1

[3] = compound: COc1cccc2cc(-c3nc([C@H]4CC[C@H](C(=O)O)CC4)n4ncnc(N)c34)[nH]c12
Method in brief: as §1

lapatinib = compound: CS(=O)(=O)CCNCc1ccc(-c2ccc3ncnc(Nc4ccc(OCc5cccc(F)c5)c(Cl)c4)c3c2)o1 [lapatinib]
Method in brief: as §1

pictilisib = compound: CS(=O)(=O)N1CCN(Cc2cc3nc(-c4cccc5[nH]ncc45)nc(N4CCOCC4)c3s2)CC1 [pictilisib]
Method in brief: as §1

[4] = compound: CS(=O)(=O)c1ccc(-c2cnc(N)c(C(=O)Nc3ccccc3)n2)cc1
Method in brief: as §1

crizotinib = compound: C[C@@H](Oc1cc(-c2cnn(C3CCNCC3)c2)cnc1N)c1c(Cl)ccc(F)c1Cl [crizotinib]
Method in brief: as §1

[5] = compound: C[C@@H]1COCCN1C2=NC(=NC(=C2)C3(CC3)S(=O)(=O)C)C4=C5C=CNC5=CC=C4
Method in brief: as §1

[6] = compound: C[C@H](C1=CC=C(C=C1)C(=O)NC2=C3C=CNC3=NC=C2)N
Method in brief: as §1

duvelisib = compound: C[C@H](Nc1ncnc2nc[nH]c12)c1cc2cccc(Cl)c2c(=O)n1-c1ccccc1 [duvelisib]
Method in brief: as §1

gandotinib = compound: Cc1cc(Nc2cc(CN3CCOCC3)c3nc(C)c(Cc4ccc(Cl)cc4F)n3n2)n[nH]1 [gandotinib]
Method in brief: as §1

tozasertib = compound: Cc1cc(Nc2cc(N3CCN(C)CC3)nc(Sc3ccc(NC(=O)C4CC4)cc3)n2)n[nH]1 [tozasertib]
Method in brief: as §1

[7] = compound: Cc1cc(SCc2sc(-c3ccc(C(F)(F)F)cc3)nc2C)ccc1OCC(=O)O
Method in brief: as §1

doramapimod = compound: Cc1ccc(-n2nc(C(C)(C)C)cc2NC(=O)Nc2ccc(OCCN3CCOCC3)c3ccccc23)cc1 [doramapimod]
Method in brief: as §1

ispinesib = compound: Cc1ccc(C(=O)N(CCCN)[C@@H](c2nc3cc(Cl)ccc3c(=O)n2Cc2ccccc2)C(C)C)cc1 [ispinesib]
Method in brief: as §1

Measured: log2 fold change

SPR (UniProt P35270)
UniProt P35270, sequence (P35270 whole entry, looked up): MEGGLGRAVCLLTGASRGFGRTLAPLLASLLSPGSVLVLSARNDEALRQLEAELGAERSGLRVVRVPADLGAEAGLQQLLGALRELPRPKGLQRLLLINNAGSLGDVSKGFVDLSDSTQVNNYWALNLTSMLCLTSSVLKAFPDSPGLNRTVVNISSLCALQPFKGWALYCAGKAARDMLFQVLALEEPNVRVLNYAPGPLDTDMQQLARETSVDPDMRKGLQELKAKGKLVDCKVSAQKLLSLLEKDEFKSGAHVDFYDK
inactive: filanesib -0.087 | zotarolimus 0 | idasanutlin -0.225 | alisertib -0.051 | [2] -0.039 | gefitinib -0.008 | [3] 0.021 | lapatinib -0.031 | [4] -0.006 | crizotinib 0.125 | [5] 0.058 | [6] -0.059 | duvelisib 0.109 | gandotinib 0.288 | tozasertib 0.154 | [7] -0.025 | doramapimod -0.05 | ispinesib -0.103
active: [1] 0.794 | pictilisib 0.681

SYNE2 isoform 2 (UniProt Q8WXH0)
active: gandotinib 0.521
inactive: [1] 0.112 | filanesib 0.048 | zotarolimus -0.057 | idasanutlin -0.185 | alisertib -0.054 | [2] 0.34 | gefitinib 0.078 | [3] -0.004 | lapatinib -0.133 | pictilisib 0.205 | [4] 0.209 | crizotinib -0.009 | [6] 0.429 | duvelisib 0.214 | tozasertib -0.053 | [7] 0.06 | doramapimod 0.046 | ispinesib -0.08

SPAG9 isoform 4 (UniProt O60271)
inactive: [1] -0.02 | filanesib 0.078 | zotarolimus -0.076 | idasanutlin -0.006 | alisertib 0.062 | gefitinib -0.007 | [3] -0.112 | [4] 0.144 | crizotinib -0.061 | [6] 0.123 | tozasertib 0.142 | doramapimod 0.042 | ispinesib -0.128

TATDN2 (UniProt Q93075)
UniProt Q93075, sequence (Q93075 whole entry, looked up): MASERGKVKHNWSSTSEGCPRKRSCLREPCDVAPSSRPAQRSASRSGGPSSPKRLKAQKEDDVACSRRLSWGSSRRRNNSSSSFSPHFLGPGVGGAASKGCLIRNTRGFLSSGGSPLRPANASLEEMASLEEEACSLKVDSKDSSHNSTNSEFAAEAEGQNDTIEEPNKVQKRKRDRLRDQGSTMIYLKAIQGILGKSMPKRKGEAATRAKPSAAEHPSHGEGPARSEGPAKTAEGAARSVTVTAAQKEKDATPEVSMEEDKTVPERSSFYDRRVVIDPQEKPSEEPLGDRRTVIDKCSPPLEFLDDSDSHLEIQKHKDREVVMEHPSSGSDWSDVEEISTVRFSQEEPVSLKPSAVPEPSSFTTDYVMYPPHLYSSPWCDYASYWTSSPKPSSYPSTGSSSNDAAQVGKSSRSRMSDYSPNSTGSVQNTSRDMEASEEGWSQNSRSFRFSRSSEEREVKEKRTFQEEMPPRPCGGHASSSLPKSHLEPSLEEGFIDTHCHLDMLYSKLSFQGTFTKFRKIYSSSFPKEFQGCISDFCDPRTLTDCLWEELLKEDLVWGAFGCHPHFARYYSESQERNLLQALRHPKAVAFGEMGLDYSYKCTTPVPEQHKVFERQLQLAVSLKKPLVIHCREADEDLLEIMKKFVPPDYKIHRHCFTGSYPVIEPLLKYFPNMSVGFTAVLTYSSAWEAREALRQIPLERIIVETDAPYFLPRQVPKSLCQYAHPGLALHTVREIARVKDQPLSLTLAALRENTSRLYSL
inactive: [1] -0.011 | filanesib 0.002 | zotarolimus 0.006 | idasanutlin 0.012 | [2] -0.015 | gefitinib -0.037 | lapatinib 0.021 | pictilisib -0.016 | [4] 0.002 | crizotinib -0.061 | [5] 0.028 | [6] 0.078 | duvelisib 0.019 | gandotinib 0.106 | tozasertib 0.136 | [7] 0.045 | doramapimod 0.063

STK38 (UniProt Q15208)
UniProt Q15208, sequence (Q15208 whole entry, looked up): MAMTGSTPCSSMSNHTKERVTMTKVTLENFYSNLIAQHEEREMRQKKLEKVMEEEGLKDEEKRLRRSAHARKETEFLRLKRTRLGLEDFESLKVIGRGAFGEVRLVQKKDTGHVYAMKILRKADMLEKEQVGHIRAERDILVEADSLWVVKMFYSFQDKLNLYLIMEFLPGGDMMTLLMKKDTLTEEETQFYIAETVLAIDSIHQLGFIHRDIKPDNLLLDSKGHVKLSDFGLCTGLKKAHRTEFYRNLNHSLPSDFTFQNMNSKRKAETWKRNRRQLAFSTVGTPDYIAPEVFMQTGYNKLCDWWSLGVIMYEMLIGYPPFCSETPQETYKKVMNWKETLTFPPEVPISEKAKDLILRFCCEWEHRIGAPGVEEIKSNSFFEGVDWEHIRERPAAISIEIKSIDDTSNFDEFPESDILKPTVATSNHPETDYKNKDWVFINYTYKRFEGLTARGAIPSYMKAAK
inactive: [1] 0.029 | filanesib -0.024 | zotarolimus 0.036 | idasanutlin -0.009 | alisertib 0.007 | [2] -0.006 | gefitinib -0.038 | [3] -0.01 | lapatinib -0.001 | pictilisib 0.146 | [4] 0.081 | crizotinib -0.087 | [5] 0.089 | [6] -0.031 | duvelisib 0.052 | gandotinib -0.024 | tozasertib 0.065 | [7] 0.072 | doramapimod -0.011 | ispinesib 0.026

STAT3 (UniProt P40763)
UniProt P40763, sequence (P40763 whole entry, looked up): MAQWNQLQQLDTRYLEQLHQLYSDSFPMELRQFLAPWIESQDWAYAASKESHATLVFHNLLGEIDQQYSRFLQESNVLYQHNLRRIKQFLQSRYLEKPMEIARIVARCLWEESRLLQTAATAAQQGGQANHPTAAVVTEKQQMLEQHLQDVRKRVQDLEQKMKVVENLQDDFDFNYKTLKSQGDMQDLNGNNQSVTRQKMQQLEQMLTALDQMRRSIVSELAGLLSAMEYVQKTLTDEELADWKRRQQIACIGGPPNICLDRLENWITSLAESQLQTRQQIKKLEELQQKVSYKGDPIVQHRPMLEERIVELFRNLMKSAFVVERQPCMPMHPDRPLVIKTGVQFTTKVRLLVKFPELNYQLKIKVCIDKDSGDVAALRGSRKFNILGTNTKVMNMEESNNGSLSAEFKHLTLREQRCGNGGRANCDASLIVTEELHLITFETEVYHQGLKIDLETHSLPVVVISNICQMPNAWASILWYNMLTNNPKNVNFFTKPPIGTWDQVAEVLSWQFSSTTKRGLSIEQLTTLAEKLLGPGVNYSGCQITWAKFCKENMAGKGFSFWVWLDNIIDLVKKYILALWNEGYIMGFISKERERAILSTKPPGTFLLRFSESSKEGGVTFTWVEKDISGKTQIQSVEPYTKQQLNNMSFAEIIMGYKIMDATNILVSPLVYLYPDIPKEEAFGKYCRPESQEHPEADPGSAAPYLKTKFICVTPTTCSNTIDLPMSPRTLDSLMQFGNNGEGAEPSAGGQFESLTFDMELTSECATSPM
inactive: [1] 0.063 | filanesib -0.031 | zotarolimus 0.086 | idasanutlin -0.003 | alisertib 0.013 | [2] 0.023 | gefitinib 0 | [3] -0.039 | lapatinib 0.004 | pictilisib 0.051 | [4] 0.059 | crizotinib -0.126 | [5] 0.105 | [6] -0.063 | duvelisib 0 | gandotinib -0.184 | tozasertib 0.073 | [7] 0.088 | doramapimod -0.009 | ispinesib -0.03

SRXN1 (UniProt Q9BYN0)
UniProt Q9BYN0, sequence (Q9BYN0 whole entry, looked up): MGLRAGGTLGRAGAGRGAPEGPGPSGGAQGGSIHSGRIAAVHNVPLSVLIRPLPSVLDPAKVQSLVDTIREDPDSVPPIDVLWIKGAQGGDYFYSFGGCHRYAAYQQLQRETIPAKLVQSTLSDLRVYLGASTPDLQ
active: pictilisib -0.562
inactive: [1] 0.406 | filanesib 0.076 | zotarolimus 0.022 | idasanutlin -0.028 | alisertib 0.098 | [2] -0.036 | gefitinib 0.012 | [3] 0.001 | lapatinib 0.151 | [4] 0.009 | crizotinib -0.295 | [5] 0.09 | [6] -0.091 | gandotinib 0.01 | tozasertib -0.086 | doramapimod 0.076 | ispinesib -0.16

SYNE1 (UniProt Q8NF91)
inactive: [1] 0.316 | filanesib -0.079 | zotarolimus 0.019 | idasanutlin -0.029 | alisertib 0.002 | gefitinib 0.049 | [3] 0.084 | pictilisib 0.187 | [4] 0.096 | crizotinib -0.132 | [5] -0.041 | [6] 0.104 | duvelisib 0.103 | gandotinib 0.109 | tozasertib -0.187 | [7] -0.04 | doramapimod 0.061 | ispinesib -0.159

SP3 (UniProt Q02447)
inactive: [1] -0.001 | filanesib -0.008 | zotarolimus -0.024 | idasanutlin 0.052 | alisertib -0.084 | [2] 0.037 | gefitinib -0.038 | [3] -0.04 | lapatinib 0.016 | pictilisib 0.041 | [4] -0.005 | crizotinib 0.013 | [5] -0.071 | [6] 0.123 | duvelisib 0.031 | gandotinib 0.086 | tozasertib 0.032 | [7] 0 | doramapimod 0.089 | ispinesib -0.046

SLC35A1 (UniProt P78382)
UniProt P78382, sequence (P78382 whole entry, looked up): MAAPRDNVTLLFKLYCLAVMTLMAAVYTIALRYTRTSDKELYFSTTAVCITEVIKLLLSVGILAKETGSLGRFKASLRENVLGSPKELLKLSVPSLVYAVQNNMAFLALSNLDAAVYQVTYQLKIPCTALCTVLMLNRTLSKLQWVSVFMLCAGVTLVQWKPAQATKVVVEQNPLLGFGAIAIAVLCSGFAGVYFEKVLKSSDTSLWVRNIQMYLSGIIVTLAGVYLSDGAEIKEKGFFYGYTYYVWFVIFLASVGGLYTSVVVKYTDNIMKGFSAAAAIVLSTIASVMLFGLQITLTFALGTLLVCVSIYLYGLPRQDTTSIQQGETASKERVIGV
inactive: [1] 0.048 | filanesib -0.021 | zotarolimus -0.138 | idasanutlin -0.051 | alisertib -0.063 | [2] -0.097 | gefitinib 0.06 | [3] 0.06 | lapatinib -0.028 | [4] -0.017 | crizotinib 0.056 | [5] 0.044 | [6] -0.196 | duvelisib -0.005 | tozasertib -0.036 | [7] 0.074 | doramapimod -0.039 | ispinesib 0.04

SNX15 (UniProt Q9NRS6)
UniProt Q9NRS6, sequence (Q9NRS6 whole entry, looked up): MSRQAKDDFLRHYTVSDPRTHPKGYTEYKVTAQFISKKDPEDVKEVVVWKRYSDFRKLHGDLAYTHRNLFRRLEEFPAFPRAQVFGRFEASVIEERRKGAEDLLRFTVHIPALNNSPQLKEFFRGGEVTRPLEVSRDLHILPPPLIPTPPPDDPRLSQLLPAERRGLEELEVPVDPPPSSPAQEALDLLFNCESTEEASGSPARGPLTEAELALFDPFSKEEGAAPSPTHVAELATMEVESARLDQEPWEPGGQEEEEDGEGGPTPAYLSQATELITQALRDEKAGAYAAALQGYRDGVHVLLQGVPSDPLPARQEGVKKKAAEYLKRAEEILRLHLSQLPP
inactive: [1] -0.166 | filanesib 0.151 | zotarolimus -0.034 | idasanutlin 0.108 | alisertib -0.027 | [2] 0.019 | gefitinib 0.126 | [3] 0.032 | lapatinib -0.139 | pictilisib 0.018 | [4] 0.064 | crizotinib 0.002 | [6] 0.153 | duvelisib -0.012 | gandotinib -0.061 | tozasertib 0.063 | [7] -0.043 | doramapimod 0.136 | ispinesib -0.132

TIPRL (UniProt O75663)
UniProt O75663, sequence (O75663 whole entry, looked up): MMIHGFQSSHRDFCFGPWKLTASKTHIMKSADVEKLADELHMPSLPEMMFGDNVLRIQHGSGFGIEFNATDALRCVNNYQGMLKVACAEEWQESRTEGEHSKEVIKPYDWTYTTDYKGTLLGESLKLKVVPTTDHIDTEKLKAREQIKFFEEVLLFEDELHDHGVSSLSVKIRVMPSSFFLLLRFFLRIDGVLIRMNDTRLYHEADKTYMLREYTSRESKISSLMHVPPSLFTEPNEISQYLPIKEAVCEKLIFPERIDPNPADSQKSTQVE
inactive: [1] 0.011 | filanesib -0.063 | zotarolimus -0.013 | idasanutlin -0.104 | alisertib 0.014 | [2] 0.043 | gefitinib -0.034 | [3] -0.009 | lapatinib -0.009 | pictilisib 0.034 | [4] 0.065 | crizotinib -0.167 | [5] 0.143 | [6] -0.023 | duvelisib -0.016 | gandotinib -0.159 | tozasertib -0.011 | [7] 0.065 | doramapimod -0.034 | ispinesib -0.055

TM7SF3 (UniProt Q9NS93)
UniProt Q9NS93, sequence (Q9NS93 whole entry, looked up): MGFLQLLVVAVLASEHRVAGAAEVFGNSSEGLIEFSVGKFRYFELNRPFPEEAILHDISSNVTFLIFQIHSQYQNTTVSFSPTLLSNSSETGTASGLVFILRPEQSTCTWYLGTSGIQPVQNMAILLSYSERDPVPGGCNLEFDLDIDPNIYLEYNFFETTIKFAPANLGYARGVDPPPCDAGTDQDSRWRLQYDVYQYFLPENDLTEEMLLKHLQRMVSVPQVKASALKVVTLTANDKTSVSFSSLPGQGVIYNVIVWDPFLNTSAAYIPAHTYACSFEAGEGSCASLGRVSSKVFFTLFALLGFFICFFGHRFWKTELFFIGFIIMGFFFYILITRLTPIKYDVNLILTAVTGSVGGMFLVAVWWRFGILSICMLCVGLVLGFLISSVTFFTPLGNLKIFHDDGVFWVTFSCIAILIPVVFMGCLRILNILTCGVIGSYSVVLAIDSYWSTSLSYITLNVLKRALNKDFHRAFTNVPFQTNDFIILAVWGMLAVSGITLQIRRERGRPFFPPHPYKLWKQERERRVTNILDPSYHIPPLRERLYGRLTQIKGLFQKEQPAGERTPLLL
active: crizotinib -0.432 | ispinesib -0.343
inactive: [1] -0.002 | filanesib -0.218 | zotarolimus -0.042 | idasanutlin -0.015 | alisertib -0.217 | [2] 0.101 | gefitinib -0.066 | [3] 0.248 | lapatinib 0.014 | [4] -0.01 | [6] -0.216 | duvelisib 0.007 | tozasertib -0.054 | [7] -0.003 | doramapimod 0.052

SLC38A2 (UniProt Q96QD8)
UniProt Q96QD8, sequence (Q96QD8 whole entry, looked up): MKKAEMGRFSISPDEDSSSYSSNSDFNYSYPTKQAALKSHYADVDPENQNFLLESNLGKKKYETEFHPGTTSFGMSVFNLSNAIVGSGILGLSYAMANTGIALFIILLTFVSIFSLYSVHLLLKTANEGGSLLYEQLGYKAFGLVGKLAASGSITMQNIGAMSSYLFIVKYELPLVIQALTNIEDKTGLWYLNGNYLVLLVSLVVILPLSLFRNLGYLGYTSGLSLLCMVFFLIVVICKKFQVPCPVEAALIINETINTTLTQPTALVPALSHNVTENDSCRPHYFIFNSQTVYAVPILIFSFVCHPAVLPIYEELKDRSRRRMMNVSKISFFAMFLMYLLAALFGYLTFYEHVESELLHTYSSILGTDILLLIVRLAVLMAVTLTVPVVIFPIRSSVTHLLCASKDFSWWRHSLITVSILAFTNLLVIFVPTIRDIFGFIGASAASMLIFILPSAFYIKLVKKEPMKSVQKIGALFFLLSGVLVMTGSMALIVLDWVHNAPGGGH
inactive: [1] -0.041 | filanesib -0.205 | zotarolimus 0.048 | idasanutlin 0.011 | alisertib -0.019 | [2] -0.122 | gefitinib -0.099 | [3] 0.097 | lapatinib -0.055 | [4] 0.031 | crizotinib 0.028 | [5] 0.075 | [6] -0.075 | duvelisib 0.068 | tozasertib -0.009 | [7] 0 | doramapimod -0.03 | ispinesib -0.049

TAMM41 isoform 3 (UniProt Q96BW9)
UniProt Q96BW9, sequence (Q96BW9 whole entry, looked up): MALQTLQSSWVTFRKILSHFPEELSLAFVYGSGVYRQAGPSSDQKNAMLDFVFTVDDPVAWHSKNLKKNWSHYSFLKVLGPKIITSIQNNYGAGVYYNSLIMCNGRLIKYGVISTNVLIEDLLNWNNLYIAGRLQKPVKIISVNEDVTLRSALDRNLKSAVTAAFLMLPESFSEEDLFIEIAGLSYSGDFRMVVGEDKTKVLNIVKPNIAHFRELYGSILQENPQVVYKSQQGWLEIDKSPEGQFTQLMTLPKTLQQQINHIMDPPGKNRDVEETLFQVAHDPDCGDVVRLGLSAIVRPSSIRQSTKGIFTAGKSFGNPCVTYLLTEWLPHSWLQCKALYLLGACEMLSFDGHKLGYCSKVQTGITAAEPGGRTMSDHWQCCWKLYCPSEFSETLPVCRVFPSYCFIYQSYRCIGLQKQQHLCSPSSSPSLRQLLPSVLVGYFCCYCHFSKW
active: crizotinib -0.232 | ispinesib -0.249
inactive: [1] -0.027 | filanesib -0.09 | zotarolimus -0.009 | idasanutlin -0.122 | alisertib 0.019 | [2] -0.169 | gefitinib -0.025 | [3] 0.112 | lapatinib 0.021 | pictilisib 0.027 | [4] 0.064 | [5] 0.073 | [6] -0.016 | duvelisib 0.032 | gandotinib -0.04 | tozasertib -0.036 | [7] 0.05 | doramapimod -0.048

SMARCA4 (UniProt P51532)
active: lapatinib -0.544
inactive: [1] -0.101 | filanesib 0.124 | zotarolimus 0.09 | idasanutlin 0.15 | alisertib -0.086 | [2] 0.273 | [3] -0.038 | pictilisib 0.025 | [4] 0.216 | crizotinib 0.01 | [5] 0.036 | [6] 0.188 | duvelisib 0.065 | gandotinib 0.042 | [7] -0.064 | doramapimod 0.085 | ispinesib -0.248

TBC1D20 isoform 3 (UniProt Q96BZ9)
inactive: [1] 0.026 | filanesib -0.023 | zotarolimus 0.136 | idasanutlin -0.184 | alisertib -0.089 | [2] 0.102 | gefitinib 0.148 | [3] -0.032 | lapatinib -0.03 | pictilisib -0.073 | [4] 0.039 | crizotinib -0.121 | [5] 0.088 | [6] 0.036 | gandotinib -0.078 | doramapimod 0.05 | ispinesib 0.113
